Out of some 390,000 compounds screened, about 17,000 (4.4%) were called active. Entries that show only a call come without a potency. Not shown: some 8% with an inconclusive outcome. Many of the other results were omitted from the sample, so actives are more common in it than they were. A number with no mark means an inactive call. Calls follow the shape of the dose curve; as a rule, active = well fitted inhibition curve with a large enough effect; inconclusive = small, poorly fitted or top-dose-only effect; inactive = no such curve, though single readings can be large or run the other way.
Potency is read from the fitted curve at half-maximal effect.

In the test the target is Lysine-specific demethylase 4A (Homo sapiens) (UniProt O75164). As to the kind of experiment: qHTS Assay for Inhibitors of JMJD2A-Tudor Domain. Also: nearly all actives have a fitted effect of over 50% in size. To be noted: AlphaScreen JMJD2A-Tudor / H3K4me3 peptide binding; series mostly up to 114 µM. For orientation: In qHTS, concentration-response curves come from the screen itself.
Sequence of Lysine-specific demethylase 4A (Homo sapiens) (O75164 whole entry, looked up, the tested form may be a part): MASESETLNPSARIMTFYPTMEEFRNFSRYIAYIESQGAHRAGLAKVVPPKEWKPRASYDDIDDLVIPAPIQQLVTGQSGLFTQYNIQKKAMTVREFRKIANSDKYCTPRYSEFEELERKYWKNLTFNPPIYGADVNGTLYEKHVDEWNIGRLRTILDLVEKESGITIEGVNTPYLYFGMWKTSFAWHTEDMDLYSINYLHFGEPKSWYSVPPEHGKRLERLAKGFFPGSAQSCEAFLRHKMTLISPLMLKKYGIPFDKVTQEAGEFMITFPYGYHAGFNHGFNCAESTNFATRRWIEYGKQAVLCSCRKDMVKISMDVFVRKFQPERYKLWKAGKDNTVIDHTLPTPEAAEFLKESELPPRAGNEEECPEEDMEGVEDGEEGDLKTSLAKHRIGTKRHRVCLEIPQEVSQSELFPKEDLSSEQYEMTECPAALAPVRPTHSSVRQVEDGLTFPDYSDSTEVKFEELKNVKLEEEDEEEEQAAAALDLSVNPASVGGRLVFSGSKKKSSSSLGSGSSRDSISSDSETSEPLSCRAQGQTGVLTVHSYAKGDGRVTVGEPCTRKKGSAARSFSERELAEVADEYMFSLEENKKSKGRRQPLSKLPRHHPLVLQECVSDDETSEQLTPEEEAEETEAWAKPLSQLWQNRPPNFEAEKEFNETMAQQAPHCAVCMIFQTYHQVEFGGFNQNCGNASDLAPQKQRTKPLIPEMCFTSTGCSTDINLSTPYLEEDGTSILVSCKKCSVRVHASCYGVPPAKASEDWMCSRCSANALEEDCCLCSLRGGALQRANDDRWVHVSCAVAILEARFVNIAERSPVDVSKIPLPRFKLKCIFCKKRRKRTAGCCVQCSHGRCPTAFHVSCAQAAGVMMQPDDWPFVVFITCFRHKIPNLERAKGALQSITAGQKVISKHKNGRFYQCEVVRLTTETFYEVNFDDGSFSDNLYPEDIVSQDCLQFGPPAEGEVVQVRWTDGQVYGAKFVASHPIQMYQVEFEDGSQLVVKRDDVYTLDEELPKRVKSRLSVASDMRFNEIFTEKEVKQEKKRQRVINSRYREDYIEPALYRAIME
For `COc1cc(OC)c(C(=O)NCc2ccc3c(c2)OCO3)cc1OC`, the Potency entry is “inactive”. As to `O=C(Cn1c(=O)n(-c2ccc(F)cc2)c(=O)c2sccc21)Nc1cccc(C(F)(F)F)c1`, the Potency result was “inactive”. On to `Cc1ccc(NC(=O)c2ccc(CSc3ncnc4nc[nH]c34)cc2)c(C)c1`, for which the Potency entry was “inactive”. In the case of `CCN(CC)S(=O)(=O)c1ccc2c(c1)c(=O)c(C(=O)N1CCN(c3cccc(Cl)c3)CC1)cn2C`, the Potency entry was “inactive”.

Regarding `O=S1(=O)CCN(Cc2ccccc2Cl)CC1`, the Potency result is “inactive”.

Consider `O=C(NCc1ccc(F)cc1)c1ccc(Cn2c(SCc3ccc(F)cc3)nc3cccnc32)cc1`, for which the Potency result is “inactive”.

Regarding `COc1ccc(S(=O)(=O)/N=C2\C=C(NS(=O)(=O)c3ccccc3)C(=O)c3ccccc32)cc1`, the Potency was 39.8 µM (active). On the same count and under the same terms, in the case of `Cc1cccc(-n2c(C)cc(/C=N/NC(N)=S)c2C)c1` it was 56.2 µM (active); in that of `COc1ccc(-c2c(C)nn3c(N4CCC(C(=O)NCCC(C)C)CC4)cc(C)nc23)cc1OC`, “inactive”. In the case of `C=CCNCCCCOc1ccccc1`, the Potency entry is “inactive”. `CN(C)c1ccc(C(=O)NCC(=O)OC(C(=O)Nc2cc(C(F)(F)F)ccc2Cl)c2ccccc2)cc1` (stereo unspecified): the Potency entry was “inactive”. Consider `Oc1ccc(CN2CCN(c3ncccn3)CC2)cc1`, for which the Potency is 50.1 µM (active).

With `CCOC(=O)C1(CCOc2ccccc2)CCN(Cc2ccc(C#CCCO)cc2)CC1`, the Potency result was “inactive”.

For the molecule `Cc1ccc(N=C2NC(=O)/C(=C/C=C/c3ccco3)S2)cc1C`, the Potency was 39.8 µM (active). As for `Cc1ccc(S(=O)(=O)N2CCC(N3CCCCCC3)CC2)cc1`, the Potency was 0.891 µM (active). On the same count and under the same terms, to `Cc1ccccc1NC(=O)CCOc1ccccc1` belongs “inactive”; to `Cc1ccc(CSc2nc3ccsc3c(=O)n2CCC(C)C)cc1`, “inactive”. On to `C=CS(=O)c1sc(Cl)c(N2CCOCC2)c1[N+](=O)[O-]` (stereo unspecified), for which the Potency is 50.1 µM (active).

With `Brc1ccc(/C=N/N2CCN(C3c4ccccc4-c4ccccc43)CC2)s1`, the Potency entry is “inactive”. With `Cc1ccc(-n2c(=O)c3cccnc3n2CC(=O)NCc2ccc(F)cc2)cc1C`, the Potency entry was “inactive”. Consider `Cc1ccccc1Nc1c([N+](=O)[O-])ccc2nonc12`, for which the Potency entry was “inactive”. For `Cc1ccc(S(=O)(=O)N/N=C\c2cc3c(cc2[N+](=O)[O-])OCO3)cc1`, the Potency entry is “inactive”.

Take `O=C(Nc1nnc(S(=O)(=O)N2CCCCCC2)s1)c1cccc(Br)c1`: the Potency result was “inactive”. Regarding `CCN(CC)CCNc1ncnc2c1cnn2-c1cc(Cl)ccc1C`, the Potency entry was “inactive”. In the case of `Cc1ccccc1NC(=O)c1c(NC(=O)c2ccccc2F)sc2c1CCC(C)C2` (stereo unspecified), the Potency result is “inactive”. For `COc1ccc(CNC(=O)Cn2nnc(-c3ccc(S(C)(=O)=O)cc3)n2)cc1`, the Potency result is “inactive”. Take `COc1ccc2c(c1)c(=Cc1ccc(N(C)C)cc1)c1cc(-c3ccccc3)[n+](C)n12`: the Potency was 22.4 µM (active). Consider `COC(=O)c1nc(NC(=O)c2ccccc2)n[nH]1`, for which the Potency result was “inactive”. Consider `CC(C)S(=O)(=O)c1oc(-c2ccc(F)cc2)nc1S(=O)(=O)c1ccc(F)cc1`, for which the Potency result was “inactive”.

For the molecule `CCN(CC)S(=O)(=O)c1ccc2c(c1)N(CC(=O)NCc1ccccc1)C(=O)CS2`, the Potency result was “inactive”.

For the molecule `CCc1c(C)sc(NC(=O)c2cccs2)c1C(N)=O`, the Potency was 89.1 µM (active). On the same count and under the same terms, in the case of `CCc1cccc(NC(=O)c2cnc(N3CCOCC3)c3ccccc23)c1` it was “inactive”. For `Cc1ccc(S(=O)(=O)N2CCN(C)CC2)cc1`, the Potency entry was “inactive”. In the case of `CC1=C(c2ccc(F)cc2)S(=O)(=O)N=C1N1CCC(C(=O)NCCc2ccccc2C)CC1`, the Potency result was “inactive”. Take `Cc1cccc(C)c1Nc1c(-c2ccccc2O)nc2ncccn12`: the Potency result is “inactive”. Take `CCOc1ccc(NC(=O)c2cc3c(=O)n(Cc4cccs4)ccc3nc2C)cc1`: the Potency entry was “inactive”.

For the molecule `Cc1oc2c(c1C(=O)N1CCOCC1)C(=O)c1ccccc1C2=O`, the Potency result is “inactive”. Same read-out and setting: to `COc1ccc(NC(=O)C2CCN(c3ccc(Sc4ccc(C)cc4)nn3)CC2)c(OC)c1` belongs “inactive”; to `COC(=O)c1ccccc1NS(=O)(=O)c1ccc2[nH]c(=O)[nH]c2c1`, “inactive”; to `Cc1ccc(CCNC(=O)c2ccc(CS(=O)(=O)Cc3cccc(C)c3)o2)cc1`, “inactive”.

Regarding `Cc1ccc(Cl)cc1NC(=O)Cc1ccc(-n2c(C)nc3cccnc32)cc1`, the Potency result was “inactive”. With `COc1ccccc1C(=O)N/C(=C/c1ccco1)C(=O)Nc1ccc(C(=O)O)cc1`, the Potency was 25.1 µM (active). In the case of `CCC(CC)C(=O)N1CCN(c2cccc(C)c2C)CC1`, the Potency result was “inactive”. Same read-out and setting: to `COc1ccc(C)cc1N(CC(=O)N1CCC(C)CC1)S(=O)(=O)c1ccc(C)cc1` belongs “inactive”. Consider `Cc1c(NC(=O)c2cc(=O)c3ccccc3o2)c(=O)n(-c2ccccc2)n1C`, for which the Potency entry is “inactive”. On to `O=C(Cn1cnc2c(OCc3ccccc3)ncnc21)NCCCn1ccnc1`, for which the Potency result was “inactive”. Still for that read-out and setting: in the case of `COc1ccc(-c2nc3c4ccccc4n(CC(=O)Nc4ccc(C(C)=O)cc4)c(=O)n3n2)cc1` it was 8.91 µM (active); in that of `COc1ccc(C2C3=C(CCCC3=O)N(CC(=O)O)C3=C2C(=O)CCC3)cc1`, “inactive”; in that of `O=C(c1cc(-c2ccc(Cl)cc2)on1)N1CCN(c2ccccc2)CC1`, “inactive”. Take `O=C(N/N=C\c1cccc(Br)c1)c1ccccc1-n1cccc1`: the Potency result was “inactive”. For the molecule `Cc1[nH]c2ccc(C(=O)N3CCN(C)CC3)cc2c1C`, the Potency was 50.1 µM (active). Take `Cc1c(NC(=O)Nc2ccc(F)c(Cl)c2)c(=O)n(-c2ccccc2)n1C`: the Potency result was “inactive”. For the molecule `CC(=O)N1CCN(CC(c2ccccc2)c2ccccc2)CC1`, the Potency entry was “inactive”. Take `CN1CCN(/N=C/c2ccc(C#N)cc2)CC1`: the Potency result was “inactive”. Regarding `O=C(Nc1nnc(-c2ccccc2F)s1)c1ccccc1F`, the Potency entry was “inactive”. Same read-out and setting: to `CCOc1ccccc1N(CC)C(=O)c1cc2ccc3cccnc3c2[nH]1` belongs “inactive”; to `CCOC(=O)c1ccc(NC(=O)C2CC(=O)N(c3ccc4c(c3)OCCO4)C2)cc1` (stereo unspecified), “inactive”. Take `O=C(CN1CCCCCC1)Nc1ccc(Br)cc1Br`: the Potency entry was “inactive”.

For the molecule `COc1ccc(C/C(C)=N/NC(=O)c2cc(C)oc2C)cc1`, the Potency result was “inactive”. Turning to `c1ccc2c(CCN3CCNC[C@H]3Cc3cccc4ccccc34)cccc2c1`, the Potency was 56.2 µM (active). On the same count and under the same terms, to `O=[N+]([O-])c1cccc(S(=O)(=O)NCc2ccccn2)c1` belongs “inactive”; to `O=C(NCCCn1ccnc1)c1ccccc1F`, “inactive”; to `COc1ccc(CCNc2nc(-c3ccc(Cl)cc3)cc(C(F)(F)F)n2)cc1OC`, “inactive”. With `COc1ccc(C(=O)c2oc3ccccc3c2NC(=O)COc2cccc(C)c2)cc1`, the Potency result was “inactive”. Still for that read-out and setting: to `O=C(NCCc1ccccc1)c1cnc2sc(N3CCCC3)nn2c1=O` belongs “inactive”; to `Cc1ccc(-c2n[nH]c(=S)n2/N=C/c2cc3c(cc2[N+](=O)[O-])OCO3)cc1`, 10 µM (active); to `COc1ccc(C(=O)N/N=C(\C)CC(=O)Nc2ccc(Cl)cn2)cc1`, “inactive”. For the molecule `CCN(CC)CCNC(=O)CN1N=C(c2ccc(OC)cc2)CCC1=O`, the Potency entry is “inactive”. For `COc1ccccc1CNc1nccn(-c2ccc(F)cc2)c1=O`, the Potency entry was “inactive”. In the case of `COc1ccc(CNC(=O)c2ccc3c(O)c(S(=O)(=O)c4ccccc4)c(=O)[nH]c3c2)cc1`, the Potency entry is “inactive”. Consider `CCOc1ccc(/C(O)=C2/C(=O)C(=O)N(Cc3cccnc3)C2c2ccc(N(C)C)cc2)c(C)c1` (stereo unspecified), for which the Potency was 56.2 µM (active). `CCOC(=O)c1scc(-c2ccc(C)cc2)c1S(=O)(=O)Nc1cc(C)ccc1C`: the Potency entry was “inactive”. Turning to `COc1ccc(NS(=O)(=O)c2ccc(Oc3c(C#N)cccc3C#N)cc2)cc1`, the Potency entry is “inactive”. On the same count and under the same terms, in the case of `CCCN(CCC)CCCNC(=O)Cn1cc2c(n1)-c1c(oc(C(=O)N3CCCC3)c1C)CC2` it was “inactive”; in that of `Cc1cc(C)cc(NC(c2nnc(-c3cccc(F)c3)o2)c2ccc(F)cc2Cl)c1` (stereo unspecified), “inactive”. On to `O=C(CSc1nc2ccccc2nc1Cc1ccccc1)N1CCCCC1`, for which the Potency result was “inactive”.

In the case of `COc1cccc(CNCc2ccc3c(c2)OCO3)c1`, the Potency is 1.78 µM (active). Turning to `COc1ccc(Nc2cc(C(=O)NCCCN(C)c3ccccc3)c3ccccc3n2)c(OC)c1`, the Potency is 15.8 µM (active).

`Cc1cc(C)nc(S/C=C/C(=O)c2ccccc2)n1`: the Potency entry is “inactive”.

As for `CCOC(=O)C1CCN(C(=O)/C=C/c2cc(OC)c(OC)c(OC)c2)CC1`, the activity change, negative = inhibition was 3.19% [at 57.1 µM]. `Cc1nn(CC(=O)NCCc2ccccc2)c(=O)c2c1sc1ccccc12`: the Potency entry is “inactive”. Regarding `CCOc1ccc(CNC(=O)C2CCN(c3nnc(-n4cccc4CNc4ccc(C)cc4)s3)CC2)cc1OC`, the Potency result was “inactive”.

In the case of `COc1c(O)ccc2c1CN1CCc3cc4c(cc3C1C2)OCO4` (stereo unspecified), the Potency was 44.7 µM (active). Consider `Cc1nc(SCC(=O)N2CCN(c3ccccc3)CC2)[nH]c(=O)c1C`, for which the Potency result was “inactive”. In the case of `O=C(NCc1nnc(C(=O)Nc2ccc(C(F)(F)F)cc2Cl)o1)c1ccccc1`, the Potency entry is “inactive”. The same measure, in the same setting: in the case of `Cc1ccc2cccc(NC(=O)c3ccc(OC(C)C)cc3)c2n1` it was “inactive”; in that of `O=c1[nH]n2c(=O)c3c([nH]c2c1N=Nc1ccccc1)CCC3`, 50.1 µM (active); in that of `Cc1ccc2nc(COc3cccc(NC(=O)c4ccccc4Cl)c3)cc(=O)n2c1`, “inactive”. Same read-out and setting: in the case of `CCOC(=O)c1ccc(-c2ccc(/C=C(\C#N)C(=O)Nc3ccc(C)cc3)o2)cc1` it was “inactive”; in that of `COc1ccc(CCNC(=O)c2cn(C)c3ccc(S(=O)(=O)N(C)C4CCCCC4)cc3c2=O)cc1OC`, “inactive”.

On to `O=C(NCc1ccc2c(c1)OCO2)C12CC3CC(CC(C3)C1)C2`, for which the Potency result is “inactive”. With `Cc1cc2nc(-c3ccc(NC(=O)c4cc5ccccc5o4)cc3)oc2cc1C`, the Potency entry is “inactive”. Consider `O=C(NCCCN1CCOCC1)c1cc(-c2ccccc2F)no1`, for which the Potency entry is “inactive”. With `CC(C)c1ccc(NC(=O)c2cc(S(=O)(=O)N3CCc4ccccc4C3)ccc2F)cc1`, the Potency entry is “inactive”. On the same count and under the same terms, to `O=C(N/N=C/c1ccccn1)c1cccnc1` belongs 79.4 µM (active); to `CCOc1ccccc1NC(=O)c1ccc2c(c1)CCN2S(=O)(=O)c1ccc(C)cc1`, “inactive”.
